Screening results deposited in PubChem BioAssay by The Scripps Research Institute Molecular Screening Center.
Rows were chosen to be rich in hits. Some 3.5% of all compounds tested hit in one or more screens of this group.
TEAD-YAP inh – TEAD-YAP interaction inhibition | HEK-TIYL cells, TEAD-Gal4/YAP UAS-luciferase luminescence | inhibition, % at 9.12 µM | 640,000 tested, 1.4% active | AID 1259422; in the data active means inhibition above about 32%;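 further: 0% = median of test compound wells and 100% = reference inhibitor wells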
FBW7 activator – human FBW7 E3 ligase activation, primary screen. 650,000 tested, 0.13% active. normalized activity (activation), % at 26.1 µM. Q969H0. AlphaScreen FBW7–phospho-cyclin E peptide binding, activator screen; in the data active means normalized activity above about 1.9%;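 further: purified mutant Fbw7 with reduced substrate affinity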
MITF inh – blocks human microphthalmia-associated transcription factor; O75030; AlphaScreen MITF homodimerization, bead proximity signal; inhibition, % at 2.6 µM; 650,000 tested, 0.91% active; in the data active means inhibition above about 50%;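 further: 0% = vehicle wells with protein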
GPR151 ag – activators of human GPR151 | Q8TDV0 | PathHunter beta-arrestin GPR151 cells, luminescence | activation, % at 11.2 µM | 650,000 tested, 1% active | AID 1508602; in the data active means activation above about 4.9%;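 further: 0% = median of compound wells and 100% = cells with positive control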
Target sequence (Q8TDV0 whole entry, looked up): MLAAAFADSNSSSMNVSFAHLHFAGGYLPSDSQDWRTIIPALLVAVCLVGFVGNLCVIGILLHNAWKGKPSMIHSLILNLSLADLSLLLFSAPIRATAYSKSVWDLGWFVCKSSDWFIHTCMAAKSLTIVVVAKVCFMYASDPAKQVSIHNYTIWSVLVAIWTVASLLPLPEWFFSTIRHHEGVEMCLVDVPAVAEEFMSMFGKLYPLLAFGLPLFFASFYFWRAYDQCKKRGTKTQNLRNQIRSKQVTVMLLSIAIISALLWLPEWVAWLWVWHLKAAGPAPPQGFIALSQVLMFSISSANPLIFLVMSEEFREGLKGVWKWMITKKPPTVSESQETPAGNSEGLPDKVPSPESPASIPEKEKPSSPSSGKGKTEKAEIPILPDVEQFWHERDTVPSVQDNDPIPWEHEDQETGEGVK
MITF confirm – confirmation of human MITF inhibitors; 4,700 tested, 16% active; inhibition, % at 2.6 µM; shares compounds with MITF inh; AlphaScreen MITF homodimerization, biotin/His-MITF beads;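 active means inhibition above a cutoff derived from the DMSO control wells, cut at about 28% in these data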;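 further: 0% = MITF dimer wells with DMSO only; inhibitors lower the bead chemiluminescence by keeping MITF from dimerizing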
AlphaScreen DR – AlphaScreen optical interference, dose response counter-screen; shares compounds with MITF inh; 480 tested, 6% active; AlphaScreen optical interference counterscreen, cell-free; IC50, µM; call rule not given here
AS interf ctr – counter-screen: compounds optically interfering with AlphaScreen; 4,700 tested, 7.6% active; shares compounds with MITF inh; LysRS AlphaScreen counterscreen, signal interference, triplicate; inhibition, % at 2.6 µM;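 active means inhibition above a cutoff derived from the DMSO control wells, cut at about 30% in these data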
* marks the source's active call; other numbers are inactive results; . = not tested or not shown.

SMILES | TEAD-YAP inh | FBW7 activator | MITF inh | GPR151 ag | MITF confirm | AS interf ctr | others
O=C(CCCn1c(=O)c2cccn2c2ccccc21)NC1CCN(Cc2ccccc2)CC1 | -4 | 0 | -6 | 0 | . | .
COc1cccc(CNCC(=O)NCc2ccc3c(c2)OCO3)c1 | 4 | 0 | 60* | 0 | 9 | 14
CC1=CC(=O)C=C/C1=N/OS(=O)(=O)c1ccccc1 | -4 | -1 | 40 | 0 | . | .
COc1cccc(CNc2ncnc3sc(C(=O)N(C)CC(O)CO)c(C)c23)c1 (stereo not given) | -7 | 0 | 3 | -1 | . | .
CCCCc1nc2ccccc2c(NC(=O)CN(CCCC)CCCC)c1CCC | -7 | 0 | 83* | 2 | 15 | -10
Cc1ccc(S(=O)(=O)N2CCCC(N3CCOCC3)C2)cc1Cl (stereo not given) | 7 | 0 | 7 | 2 | . | .
COc1cc(C2C(C#N)=C(N)N(c3ccc(Br)cc3)C3=C2C(=O)CCC3)cc(OC)c1OC (stereo not given) | 20 | 0 | 10 | -1 | . | .
Cc1ccc(-n2c(SCC(=O)NCc3ccccc3)nc3n[nH]c(C)c3c2=N)cc1Cl | 19 | 0 | 19 | 5 | . | .
CCOC(=O)/C=C/c1ccco1 | -3 | 0 | 14 | 0 | . | .
CCc1ccc(NC(=O)CSC2=C(C#N)C(c3ccc(C)o3)C3=C(CCCC3=O)N2)cc1 (stereo not given) | 20 | 1 | 2 | 0 | . | .
O=C(OCN1C(=O)c2ccccc2C1=O)c1cc2c(s1)CCC2 | 2 | 0 | 74* | 0 | 77* | 6 | AlphaScreen DR=>7.1
N#Cc1ccccc1NC(=O)CSc1nnc(-c2ccccc2)o1 | -14 | 0 | 6 | 2 | . | .
Cc1cccc(N2C(=O)C3C4C=CC(O4)C3C2=O)c1C (stereo not given) | 6 | -1 | 51* | 0 | -1 | 10
CCOc1ccc(CN2CCC(N3CCN(C)CC3)CC2)cc1 | -1 | 0 | 70* | -1 | -4 | -7
COc1ccc(-c2cn3cccnc3n2)cc1NC(=O)COc1ccc(Cl)cc1 | -29 | 1 | 19 | -1 | . | .
COCCNCCOc1c(C)cccc1C(C)(C)C | 4 | 0 | 80* | 1 | 8 | 6
Cc1ccc(CN2CCN(Cc3ccccn3)CC2)cc1 | -2 | 0 | 68* | -1 | -3 | 1
CC1Sc2cc(S(=O)(=O)CCC(=O)Nc3ccc(F)c(Cl)c3)ccc2NC1=O (stereo not given) | -7 | 0 | -12 | 0 | . | .
Cc1ccccc1CN1CCN(C2CCCC(C)C2)CC1 (stereo not given) | -6 | 0 | 76* | -1 | -15 | 4
Cc1cc(S(=O)(=O)N2CCN(CCC(=O)O)CC2)ccc1Br | -1 | 0 | 54* | -1 | -8 | -1
Cc1nn2c(-c3ccccc3)csc2nc1=O | 10 | 0 | -7 | 2 | . | .
O=C(COC(=O)C1CCC(=O)N1)Nc1ccccc1Br (stereo not given) | -1 | 0 | 53* | 1 | -3 | 0
CCCS(=O)(=O)N1CCN(CC(=O)c2cccs2)CC1 | 0 | 0 | 67* | 2 | 7 | 18
O=C(COC(=O)COc1ccc(Cl)cc1)NCc1ccco1 | 0 | 0 | 52* | 1 | 56* | -6 | AlphaScreen DR=>7.2
O=C(CNC(c1ccccc1)c1ccccc1)NNC(=O)c1ccccc1Br | 1 | 0 | 63* | 0 | 9 | 17
SMILES | TEAD-YAP inh | FBW7 activator | MITF inh | GPR151 ag | MITF confirm | AS interf ctr | others
CCC(C)c1ccc(OCCNCCO)cc1 (stereo not given) | -1 | 0 | 56* | 1 | -17 | -8
Cc1ccc(CN2CCC(C(=O)NC(C)C)CC2)cc1 | 8 | 0 | 65* | -1 | -5 | -4
COC(=O)c1ccccc1NC(=O)c1cc(-c2ccc(OC)c(OC)c2)no1 | 0 | 0 | 1 | -1 | . | .
O=C1CC(c2nc3ccccc3[nH]2)CN1c1ccccc1Cl (stereo not given) | -7 | 0 | 9 | 1 | . | .
O=C(COC(=O)c1ccco1)c1ccc2ccccc2c1 | -1 | 0 | 92* | 3 | 9 | 8
COc1cccc(CN2CCCC(C(=O)N3CCc4ccccc4C3)C2)c1 (stereo not given) | 13 | 0 | 60* | 1 | 8 | 14
O=C(Nc1ccc(-c2ccn[nH]2)cc1)C1CCCN(Cc2cc(C#CCO)cs2)C1 (stereo not given) | -1 | 0 | 3 | 1 | . | .
CSc1ccc(/C=C/C(=O)c2ccc(N)cc2)cc1 | -37 | 0 | 14 | -1 | . | .
Cn1c(CN2CCN(C(=O)c3cc(=O)c4ccccc4o3)CC2)nc2ccccc21 | 9 | 0 | 86* | 0 | 2 | 14
c1ccc(CN2CCN(Cc3cccc4ccccc34)CC2)nc1 | 7 | 0 | 64* | 5 | 4 | 7
COCCCNCCCCOc1c(Cl)cc(C)cc1Br | 15 | 0 | 58* | 0 | 5 | 10
CCCNc1nc(-c2c(C)nn(C)c2C)nc2c1ncn2-c1ccsc1 | 23 | 0 | 0 | -1 | . | .
COc1ccc(C(=O)Oc2ccc(C=C3C(=O)NC(=S)NC3=O)cc2)cc1 | -2 | 0 | 12 | 0 | . | .
CCOC(=O)c1c(NC(=O)CN(C)C)sc(C)c1C | 6 | 0 | 5 | 0 | . | .
CC(C)Oc1ccccc1OCCN(C)C | 5 | 0 | 75* | 0 | 7 | 15
COC(=O)CCN1CCN(S(=O)(=O)c2ccccc2Br)CC1 | 7 | 0 | 85* | 0 | -4 | -1
COc1ccc(-c2cc(C(F)(F)F)n3ncc(C(=O)NCCN4CCOCC4)c3n2)cc1 | 3 | 0 | 6 | 0 | . | .
CC(C)C(NC(=O)c1ccccc1NC(=O)c1ccccc1)C(=O)N1CCCCC1 (stereo not given) | 1 | 0 | 11 | 1 | . | .
Cc1nc(NCc2cccs2)c2c3c(sc2n1)CCCC3 | -16 | 0 | -3 | 0 | . | .
Nc1cccc(N2C(=O)c3cccc(N)c3C2=O)c1 | 6 | 0 | -2 | 0 | . | .
COc1ccc(OC)c(CN2CCN(Cc3cccnc3)CC2)c1 | 11 | 0 | 82* | -1 | -11 | 0
COc1ccc(Br)cc1CN1CCN(C(=O)c2ccccc2F)CC1 | -3 | 1 | 65* | -3 | 5 | 15
